Among all 290,000 compounds or so, about 27,000 (9.3%) were called active. Shown is part of a subset that was picked to be rich in actives. A number with no mark means an inactive call. No stated cut-off is given here; in the data, active means inhibition mostly above about 28% (no sharp cut-off); inactive means mostly below about 43%.
Assay: A qHTS for Small Molecule Inhibitors of Shiga Toxin; further: 0% is about no effect
Conditions: Vero cells, Shiga toxin protein synthesis inhibition reporter; at 38.7 µM, hits give high values

SMILES | inhibition
Cc1cc(C)cc(C(=O)NCCN2CCOCC2)c1 | -7.36%
Clc1ccc(-c2cc(-c3ccccn3)on2)c(Cl)c1 | 48.1%
O=C(N/N=C/c1cc(Cl)cc([N+](=O)[O-])c1O)C(O)(c1ccccc1)c1ccccc1 | -2.27%
O=C(NCc1ccco1)C1(c2ccc(Cl)cc2)CCCC1 | -3.65%
Cc1ccc(NC(=O)c2cc(-c3ccc(C)o3)nc3ccccc23)nc1 | -4.51%
Cc1cccc(Nc2nc(-c3ccccc3)cs2)n1 | 150% (active)
COc1ccc(Cn2c(=S)[nH]c3cc(C(=O)NCCCN4CCOCC4)ccc3c2=O)cc1 | 18.7%
NC(=O)Cn1cc(/C=N\NS(=O)(=O)c2ccccc2)c2ccccc21 | -5.18%
CCCCCc1ccc(-c2ccc(C(=O)O)cc2)nc1 | 71.9% (active)
C/C(CC(=O)Nc1ccc(N(C)C)cc1)=N\NC(=O)c1ccccc1F | 121% (active)
Cc1sc2ncn(CC(=O)NCCCC(=O)N3CCN(c4ccccc4F)CC3)c(=O)c2c1C | -6.47%
CCc1cccc(CC)c1NC(=S)NCc1ccc2[nH]c(C)cc2c1 | -9.97%
Cc1ccc(-n2nc3c(c2NC(=O)c2ccc4c(c2)OCO4)CSC3)c(C)c1 | 1.3%
COc1ccc(NC(=O)CCNC(=O)Cn2cnc3sc4c(c3c2=O)CCCC4)cc1OC | 7.2%
COc1ccccc1N=C(C)C1=C(O)COC1=O | -4.84%
O=c1oc2ccccc2cc1-c1cn(-c2ccccc2)c(=S)[nH]1 | 24.5%
O=C(C1CC(=O)N(c2ccc(Br)cc2)C1)N1CCCC1 (stereo not drawn) | -22.5%
COC(=O)c1nc(NC(=O)c2ccc(C(C)(C)C)cc2)n[nH]1 | 10.9%
COc1c(O)c2c(=O)cc(OC)c3c4c(OC)cc(=O)c5c(O)c(OC)c6c(c(c1C[C@@](C)(O)[C@H]6C(C)=O)c23)c54 | 10.8%
O=C(Nc1cccnc1)c1cc(Cl)ccc1Cl | -11.4%
O=S(=O)(NC1CCCCC1N1CCC(O)CC1)c1ccc(Cl)cc1 (stereo not drawn) | -13.2%
Cc1nn(CC2CC2)c(=O)n1N(C)c1ncc(C(F)(F)F)cc1Cl | -23.8%
O=C(Nc1cccc(-n2cnnn2)c1)c1cccnc1 | -4.33%
Cc1ccc(OCCCn2c(=O)oc3ccccc32)cc1 | 52.4% (active)

SMILES | inhibition
CC(=O)Nc1ccc(/C=N/NC(=O)c2cccs2)cc1 | 97.3% (active)
Cc1cc(C(=O)N/N=C/c2ccc(N3CCOCC3)cc2)c(C)o1 | 46.9%
CN(C(=O)CSc1nncc2ccccc12)C1CCCCC1 | 69.8% (active)
CN(CC(=O)NCc1ccncc1)S(=O)(=O)c1ccc(Br)cc1 | 9.73%
Cc1ccc(N/C=C/C(=O)c2ccccc2)cc1C | 17.5%
Cc1cccc(N=Nc2c(O)[nH]c3ccc(F)cc23)c1 | 143% (active)
CC1CN(C(=S)Nc2ccccc2F)CC(C)O1 (stereo not drawn) | -12%
Cc1cc(-n2cnc(-c3cn(C)nc3C)n2)no1 | 52.5% (active)
CC(CCc1ccccc1)NC(=O)COC(=O)c1ccc(F)cc1 (stereo not drawn) | -4.73%
COc1cc(C)cc(CN2CCC(Cc3ccccc3)CC2)c1O | -4.61%
Cc1cc(C)n(S(=O)(=O)c2cccc([N+](=O)[O-])c2)n1 | -4.69%
COc1ccc(Oc2coc3cc(OC(=O)c4cncc(Br)c4)ccc3c2=O)cc1 | 31.4%
CC1CCCCC1NC(=O)c1cn(C)c2ccc(S(=O)(=O)N3CCOCC3)cc2c1=O (stereo not drawn) | -15.7%
COc1cc(OC)c(NC(=O)C2CCCN2C(=O)OCc2ccccc2)cc1Cl (stereo not drawn) | -6.5%
O=C(NCCCN1CCOCC1)c1ccccc1NS(=O)(=O)c1ccc(F)cc1 | 43.2%
O=C(CCC(=O)N/N=C/c1ccc(Br)o1)N/N=C/c1ccc(Br)o1 | 5.62%
O=C1NN(c2ccccc2)C(=O)/C1=C/c1ccc(-c2cccc(C(=O)O)c2)o1 | 18.2%
Cc1cc(-c2ccc(S(=O)(=O)N3CCc4ccccc4C3)s2)on1 | -19.6%
N#Cc1c(NC(=O)C2CCCO2)sc2c1CCCCC2 (stereo not drawn) | 82.7% (active)
CC(=O)Nc1cccc(-c2cnc3ccccc3n2)c1 | 116%
COc1ccc(C2=NN(C(=O)c3cccnc3)C(c3ccccc3)C2)cc1 (stereo not drawn) | -14.3%
CC(NC(=O)CCCC1CCCCC1)c1ccc(S(N)(=O)=O)cc1 (stereo not drawn) | -5.49%
Cn1ccc(NC(=O)Nc2ccc(Cl)cc2)n1 | 93% (active)
COc1ccc(N(CC(=O)Nc2cc(OC)ccc2OC)S(=O)(=O)c2c(C)noc2C)cc1 | -2.51%
